# Source: PubChem BioAssay
# Hits are enriched below; roughly 11% of the tested compounds scored in any of these assays.
# Sm TGR inh – qHTS Assay for the Inhibitors of Schistosoma Mansoni Peroxiredoxins. purified TGR, DTNB reduction, TNB absorbance 405 nm. Schistosoma mansoni thioredoxin glutathione reductase (TGR), Q962Y6. Potency, µM (series often up to 114 µM), hits mostly inhibitors. actives 3% (n = 360,000). AID 485364, 2010; also: nearly all actives have a fitted effect of over 60% in size
#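 TGR 20 nM + NADPH 100 uM (dispensed conc.), cpd preinc 15 min RT; start with NADPH (500 uM addition) then DTNB (15 mM addition). Kinetic TNB absorbance, 405 nm filter. Four-parameter Hill fit across titration.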
# Pf growth 96h – Primary qHTS for delayed death inhibitors of the malarial parasite plastid, 96 hour incubation; P. falciparum luciferase reporter growth, 96 h; AID 504834, 2011; actives 6.9% (n = 320,000); Potency, µM (doses to about 28.7 µM), hits mostly inhibitors
#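 P. falciparum expressing integrated firefly luciferase, in erythrocytes at 2% hematocrit, 0.05% parasitemia, incubated with compounds 96 h at 37 C, 5% CO2. Growth inhibition read as loss of luminescence; two-generation exposure targets delayed-death apicoplast inhibitors.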
# Pf growth 48h – Primary qHTS for delayed death inhibitors of the malarial parasite plastid, 48 hour incubation | Potency, µM (top dose mostly 28.7 µM), usual class: inhibitors | P. falciparum luciferase growth in erythrocytes, 48 h | actives 5.9% (n = 310,000)
#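 Parasite viability was followed by luminescence of a genomically integrated firefly luciferase. Cultures held 0.1% parasitemia at 2% hematocrit (final), incubated under 5% CO2 at 37 C.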
# NS1 inh – qHTS Assay for Inhibitors of Influenza NS1 Protein Function; Potency, µM (highest dose often 46.1 µM); actives 0.4% (n = 270,000); AID 2326, 2010; calls by dose curve; also: actives are rising curves; nearly all actives have a fitted effect of over 50% in size
#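 Recovery from NS1-induced slow growth read by OD600 in budding yeast switched to galactose assay medium (pH 6.0, -URA) at 1:100 dilution. Compound 23 nl per well; the matching strain lacking NS1 serves as control.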
# AMA1-RON2 inh – qHTS for Inhibitors of AMA1-RON; Towards Development of Antimalarial Drug Lead: Primary Screen. Plasmodium falciparum AMA1 (3D7) - RON2 peptide interaction. actives 0.2% (n = 360,000). AlphaScreen AMA1-biotinylated RON2 peptide binding. Potency, µM (titrated, usually from 58.2 µM), actives largely listed as inhibitors; also: nearly all actives have a fitted effect of over 45% in size
#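 AMA1 (3D7) with his tag at 25 nM final met compounds first, then biotinylated RON2 peptide at 25 nM; detection used donor plus acceptor beads, 10 µg/mL apiece, read by AlphaScreen after 30 min at room temperature.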
# Numbers stand for hits; . = inactive; ? = inconclusive; / = no result given; [ ] = remark or other dose. Unless noted, calls follow the shape of the dose curve; as a rule, active = well fitted curve in the direction sought with a large enough effect; inconclusive = small, poorly fitted or top-dose-only effect, or another doubt; inactive = no such curve, though single readings can be large; an effect the other way counts as inactive or inconclusive.
SMILES,Sm TGR inh,Pf growth 96h,Pf growth 48h,NS1 inh,AMA1-RON2 inh
C=CCOC(=O)C(C#N)c1nc2ccccc2nc1N1CCC(C(=O)OCC)CC1 (stereo not given),.,.,1.2µM,.,.
COc1ccc(CCC(=O)NC2CC(=O)N(c3ccc(F)cc3)C2)cc1 (stereo not given),.,/,/,/,/
O=c1nc2n(c3cc(Cl)c(S(=O)(=O)N4CCOCC4)cc13)CCCCC2,.,9.3µM,.,.,.
O=C(NCC(=O)N1CCN(S(=O)(=O)c2ccc3c(c2)OCCO3)CC1)c1ccccc1F,/,/,/,/,.
O=C(Cn1ncc2c3ccccc3n(Cc3cccc(Cl)c3)c2c1=O)N1CCC2(CC1)OCCO2,.,4.7µM,4.1µM,?,.
CN(C)c1ccc(NC(=O)CSc2nnc(-c3ccco3)c(-c3ccco3)n2)cc1,35µM,?,.,.,18µM
COc1ccc(OC)c(C(=O)CSc2nccc(-c3ccc(Br)cc3)n2)c1,.,?,12µM,.,.
COc1ccc(C)cc1/C=C/C(=O)N1CCN(S(=O)(=O)c2cccs2)CC1,/,/,/,/,.
COC(=O)c1c(SC)nc2ccccc2c1OCc1ccccc1C,.,/,/,/,/
O=P(c1ccccc1)(c1nc2ccccc2s1)N1CCOCC1 (stereo not given),50.1µM,/,.,.,.
CCCCCn1c(=O)c(C(=O)NCCc2ccccc2)c(O)c2ccccc21,.,5.9µM,15µM,.,.
C/C=C(\C)C(=O)N[C@@H](c1ccccc1)[C@@H](O)C(=O)O[C@H]1C[C@@]2(O)[C@@H](OC(=O)c3ccccc3)C3[C@](C)(C(=O)[C@H](O)C(=C1C)C2(C)C)[C@@H](O)C[C@H]1OC[C@@]31OC(C)=O (stereo not given in full),.,0.074µM,0.066µM,.,.
O=C(NNc1nc2ccccc2s1)Nc1ccccc1,.,.,.,.,.[2.32 µM]
CCOc1cc(N2CCOCC2)c(OCC)cc1NC(=O)c1ccccc1N1CCCC1=O,/,/,/,/,.
CCOc1cc(C(=O)NC2CCCCCCC2)cc(OCC)c1OCC,/,/,/,/,.
O=C(Nc1ccc(Cl)c([N+](=O)[O-])c1)Nc1nc2ccccc2s1,.,10µM,?,.,/
COc1ccc(CCNC(=O)C(=O)NCC(c2ccco2)S(=O)(=O)c2ccc(C)cc2)cc1 (stereo not given),.,/,/,/,/
O=C(C1CCCN(c2ncnc3c2nc2n3CCCCC2)C1)N1CCN(c2ccc(F)cc2)CC1 (stereo not given),.,?,9.3µM,.,.
COc1cc(COC(=O)c2cnc(C)cn2)c(OC)cc1Br,.,.,.,.,.
CCOC(=O)C(NC(=O)c1cccc(Cl)c1)(Nc1sc2c(c1C(N)=O)CCC2)C(F)(F)F (stereo not given),39.8µM,?,?,.,.
CN1C(=O)[C@H]2[C@@H](/C=C/c3ccccc3)N3C(=O)CN(CCO)C(=O)[C@@]3(C)[C@H]2C1=O,.,.,?,.,.
COc1cc([C@@H]2c3cc4c(cc3[C@@H](O)[C@@H](CO)[C@@H]2CO)OCO4)cc(OC)c1O[Si](C)(C)C(C)(C)C,.,?,9.3µM,.,/
Cc1cc(Br)cc(C)c1OCC(=O)NNC(=O)c1cccs1,.,12µM,.,.,.
Cc1ccc2c(c1)N/C(=C(\C=C(/Cl)[N+](=O)[O-])[N+](=O)[O-])N2,8.9µM,.,?,/,/
O=C(CSc1nnnn1Cc1ccccc1)NCC(=O)c1ccccc1,50µM,.,.,.,.
SMILES,Sm TGR inh,Pf growth 96h,Pf growth 48h,NS1 inh,AMA1-RON2 inh
O=[N+]([O-])c1c(Nc2ccccc2O)ccc2nonc12,.,.,.,/,.
N=c1c(C(=O)NCCN2CCOCC2)cc2c(=O)n3ccccc3nc2n1Cc1ccc(F)cc1,.,10µM,9.3µM,.,.
CCOC(=O)CNC(=O)CSc1nnc(-c2ccccc2)n1Cc1ccco1,20µM,12µM,.,.,.
COc1ccc(Cn2ccc3nc(C)c(C(=O)Nc4cc(OC)c(OC)c(OC)c4)cc3c2=O)cc1,.,/,/,/,/
Cc1ccc(NC(=O)CN2C(=O)NC(C)(CC(C)C)C2=O)cc1F (stereo not given),/,/,/,/,.
NCCc1ccc(O)c(O)c1,14µM,?,?,.,?
CCCSCCCNC(=O)c1ccc(C)c(NC(=O)c2nsc3ccccc23)c1,.,/,/,/,/
C=CCOc1ccc(C(=O)n2cc(C(=O)OC)c3ccccc32)cc1,.,?,.,.,.
CCCCn1c(N)c(N(CCOC)C(=O)c2cc(-c3ccc(F)cc3)nc3ccccc23)c(=O)[nH]c1=O,.,?,?,/,.
CC(=O)[C@H]1CC[C@H]2[C@@H]3CCC4=CC(=O)CC[C@]4(C)[C@H]3CC[C@]12C,.,10µM,?,.,.
CCN(CC)CCCNC(=O)c1nn(-c2ccc(OC)cc2)c(=O)c2c1c1ccccc1n2C,.,/,/,/,/
COc1cccc(NC(=O)CN(C)C(=O)c2cc(C)on2)c1,.,.,.,/,.
CCC(C)NC(=O)CSc1nnc(-c2ccoc2C)n1CC1CCCO1 (stereo not given),.,?,.,.,.
CCOC(=O)/C=C/S(=O)(=O)c1ccc(NC(C)=O)cc1,0.32µM,/,.,.,.
O=C(CNC(=O)c1ccccc1)NCCc1ccc(O)c(O)c1,3.2µM,.,?,.,/
CCCCc1nc2cc(C(=O)N3CCCC(COC)C3)ccc2o1 (stereo not given),.,?,.,.,.
CCCCNC(=O)C1(C)CCCCN1C(=O)c1cc(-c2ccccc2)cs1 (stereo not given),/,/,/,/,.
COc1cccc(C2N(c3ccccc3)CCN2c2ccccc2)c1OC,/,.,?,.,.
O=C(NCC(=O)N1CCN(S(=O)(=O)c2ccc3c(c2)OCCO3)CC1)c1ccccc1Cl,.,?,?,/,.
CCCCCC(=O)N1C[C@@H](O)[C@H](n2cc(COC(=O)c3ccccc3)nn2)C[C@@H]1c1ccc(Cl)cc1,/,/,/,/,.
CCN(CC)C(=O)CSc1nnc(-c2ccco2)n1Cc1ccco1,50µM,.,.,.,.
Cc1ccccc1CSc1nnc(-c2ccco2)n1Cc1ccco1,?,.[5.75 µM],.,.,.
CCOc1cc(C(=O)NCCc2sc(-c3ccc(F)cc3)nc2C)cc(OCC)c1OCC,.,/,/,/,/
CC(C)(C)CN1CCC(Oc2cccc(C(=O)N3CCC[C@H]3CO)c2)CC1,.,.,.,.,.
COc1cccc(COC(=O)C2CC(=O)N(Cc3ccc(C)cc3)C2)c1OC (stereo not given),.,.,.,/,.
COc1cc(-c2ccc(Nc3ccccc3C(=O)O)c(OC)c2)ccc1Nc1ccccc1C(=O)O,45µM,?,?,.,18µM
O=C(O)c1cc(Nc2cc(Cl)c3nonc3c2[N+](=O)[O-])ccc1O,0.1µM,.,.,.,.
CCCCC(=O)NC(Nc1sc2c(c1C(N)=O)CCCC2)(C(=O)OCC)C(F)(F)F (stereo not given),.,?,.,.,.
